Test results from PubChem BioAssay (EPA / NIEHS).
Inconclusive results are not listed. The source made the active and inactive calls. The calls were made as follows, unless noted: active = hit-call score of the fitted dose curve at least 0.9, where 1 is the maximum; inconclusive = response in the unintended direction; inactive = score below 0.9.

Legend:
[1] = ATG_TCF_b_cat_CIS: Attagene CIS-FACTORIAL HepG2 Assay for human T-Cell-Factor with beta-catenin (TCF/b-cat) (AID 2282965; active = hit-call score of the fitted dose curve at least 0.9, where 1 is the maximum; inactive = score below 0.9); details: HepG2 TCF/beta-catenin cis-reporter transcription, actives raise or lower the signal
Summary of the method: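 HepG2 cells transiently transfected with cis-promoter-driven multiplexed reporter units; reporter mRNA measured 24 h after dosing by RT-PCR, FAM labelling, HpaI digestion and capillary electrophoresis. Bidirectional fitting relative to DMSO baseline.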

[2] = ATG_TAL_CIS: Attagene CIS-FACTORIAL HepG2 Assay for human TAL Basal Promoter (AID 2282966; active = hit-call score of the fitted dose curve at least 0.9, where 1 is the maximum; inactive = score below 0.9;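 also: background control endpoint measuring basal TAL promoter reporter mRNA not a specific factor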); details: HepG2 Attagene cis-factorial TAL promoter reporter; actives raise or lower the signal
Summary of the method: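 In this cell-based multiplex, HepG2 liver cells bearing cis-promoter reporter constructs are dosed for 24 hours. Total RNA is reverse-transcribed and amplified, labelled fragments are sized by capillary electrophoresis, and signal changes are fitted bidirectionally versus DMSO.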

[3] = ATG_TGFb_CIS: Attagene CIS-FACTORIAL HepG2 Assay for human Transforming Growth Factor (TGF) (AID 2282967; active = hit-call score of the fitted dose curve at least 0.9, where 1 is the maximum; inactive = score below 0.9); details: HepG2 Attagene CIS TGFb reporter, mRNA transcription; actives raise or lower the signal
Summary of the method: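 Liver HepG2 line, cis-factorial reporter panel, 24 h dosing. Quantitation: RT-PCR products labeled with 6-FAM, cut with HpaI, resolved by capillary electrophoresis; DMSO-referenced bidirectional analysis.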

[4] = ATG_VDRE_CIS: Attagene CIS-FACTORIAL HepG2 Assay for human Vitamin D Receptor Element (VDRE) (AID 2282968; active = hit-call score of the fitted dose curve at least 0.9, where 1 is the maximum; inactive = score below 0.9); details: HepG2 VDRE cis-reporter transcription, actives raise or lower the signal
Summary of the method: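 Transiently transfected HepG2 cells carrying cis-regulated reporter transcription units were exposed for 24 h. Reporter mRNA was measured by RT-PCR with fluorescent labelling and capillary electrophoresis, and fitted in both directions against DMSO.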

[5] = molecular target: Estrogen receptor (Homo sapiens) (UniProt P03372); assay: ATG_ERa_TRANS: Attagene TRANS-FACTORIAL HepG2 Assay for human Estrogen Receptor alpha (ERa) (AID 2282970); details: HepG2 Attagene TRANS ERa GAL4 reporter, mRNA
Chain of Estrogen receptor (Homo sapiens) (P03372 whole entry, looked up, the tested form may be a part): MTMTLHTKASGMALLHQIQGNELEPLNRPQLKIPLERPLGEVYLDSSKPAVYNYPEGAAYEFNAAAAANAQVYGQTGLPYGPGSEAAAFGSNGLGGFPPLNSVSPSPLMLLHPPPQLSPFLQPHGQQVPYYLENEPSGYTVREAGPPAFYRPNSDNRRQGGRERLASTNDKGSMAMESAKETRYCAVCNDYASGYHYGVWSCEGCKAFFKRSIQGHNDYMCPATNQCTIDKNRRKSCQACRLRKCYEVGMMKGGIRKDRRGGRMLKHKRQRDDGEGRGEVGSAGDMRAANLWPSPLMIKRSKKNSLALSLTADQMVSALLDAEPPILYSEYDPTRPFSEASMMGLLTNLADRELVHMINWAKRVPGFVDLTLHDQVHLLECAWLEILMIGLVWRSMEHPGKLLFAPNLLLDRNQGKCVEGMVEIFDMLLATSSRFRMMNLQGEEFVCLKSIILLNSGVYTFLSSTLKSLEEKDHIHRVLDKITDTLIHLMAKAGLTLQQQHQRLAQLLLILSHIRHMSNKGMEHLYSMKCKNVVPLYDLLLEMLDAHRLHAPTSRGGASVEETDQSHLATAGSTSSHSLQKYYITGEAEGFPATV
Summary of the method: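 After 24 h of compound treatment, RNA from HepG2 cells bearing transfected GAL4-UAS reporter constructs is converted to cDNA, amplified and fluorescently labelled. Capillary electrophoresis resolves the ERa-linked reporter; DMSO serves as negative control.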

[6] = molecular target: Steroid hormone receptor ERR1 (Homo sapiens) (UniProt P11474); assay: ATG_ERRa_TRANS: Attagene TRANS-FACTORIAL HepG2 Assay for human Estrogen-Related Receptor alpha (ERRa) (AID 2282971); details: HepG2 Attagene TRANS reporter, ERRa transactivation
Chain of Steroid hormone receptor ERR1 (Homo sapiens) (P11474 whole entry, looked up, the tested form may be a part): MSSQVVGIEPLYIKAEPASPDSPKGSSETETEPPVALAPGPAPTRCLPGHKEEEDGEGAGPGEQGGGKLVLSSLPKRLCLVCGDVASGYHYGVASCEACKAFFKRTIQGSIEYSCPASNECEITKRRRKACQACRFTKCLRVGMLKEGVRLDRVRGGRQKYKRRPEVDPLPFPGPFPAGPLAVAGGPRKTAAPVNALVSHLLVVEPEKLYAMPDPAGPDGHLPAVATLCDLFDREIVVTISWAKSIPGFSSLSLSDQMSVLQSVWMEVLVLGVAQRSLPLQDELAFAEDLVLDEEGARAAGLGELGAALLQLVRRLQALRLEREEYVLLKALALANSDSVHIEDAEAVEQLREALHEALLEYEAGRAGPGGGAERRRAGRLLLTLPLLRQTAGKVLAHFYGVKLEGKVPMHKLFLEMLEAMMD
Summary of the method: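 Transfected HepG2, 24 h dosing, ERRa-Gal4 chimera driving GAL4-UAS reporter. Readout: reporter mRNA via RT-PCR plus capillary electrophoresis (fluorescence). Positive direction vs DMSO control.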

[7] = molecular target: X-box-binding protein 1 (Homo sapiens) (UniProt P17861); assay: ATG_Xbp1_CIS: Attagene CIS-FACTORIAL HepG2 Assay for human X-box Binding Protein 1 (XBP1) (AID 2282972; active = hit-call score of the fitted dose curve at least 0.9, where 1 is the maximum; inactive = score below 0.9); details: HepG2 XBP1 cis-element reporter, Attagene multiplex; actives raise or lower the signal
Chain of X-box-binding protein 1 (Homo sapiens) (P17861 whole entry, looked up): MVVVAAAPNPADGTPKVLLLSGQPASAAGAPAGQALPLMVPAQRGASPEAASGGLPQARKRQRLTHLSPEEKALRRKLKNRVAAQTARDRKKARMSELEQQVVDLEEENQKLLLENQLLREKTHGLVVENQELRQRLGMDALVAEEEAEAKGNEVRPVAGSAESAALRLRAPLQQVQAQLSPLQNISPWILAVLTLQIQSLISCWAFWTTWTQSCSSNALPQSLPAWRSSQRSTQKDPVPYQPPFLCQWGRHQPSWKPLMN
Summary of the method: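 HepG2 cells transiently transfected with multiple cis-element reporter units report endogenous TF activity; 24 h exposure, then reporter mRNA measured by RT-PCR, 6-FAM labelling, HpaI digestion and capillary electrophoresis. Bidirectional fitting versus DMSO.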

[8] = ATG_M_19_TRANS: Attagene TRANS-FACTORIAL HepG2 Assay for M19 Transcription Factor (Internal Marker) (AID 2282974); details: HepG2 Attagene TRANS-FACTORIAL M19 internal marker reporter
Summary of the method: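 Reporter mRNA induction was measured in transfected HepG2 cells 24 h after dosing. Endpoint fitted upward relative to DMSO and serves as a background control within the multiplexed TRANS panel.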

[9] = ATG_GAL4_TRANS: Attagene TRANS-FACTORIAL HepG2 Assay for GAL4 (Internal Marker) (AID 2282976); details: HepG2 Attagene TRANS GAL4 internal marker reporter
Summary of the method: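 RT-PCR/capillary electrophoresis readout of reporter mRNA. HepG2, transient MRTU transfection (GAL4-UAS reporters), 24 h compound exposure. Background-control endpoint, positive direction vs DMSO baseline.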

[10] = molecular target: Estrogen-related receptor gamma (Homo sapiens) (UniProt P62508); assay: ATG_ERRg_TRANS: Attagene TRANS-FACTORIAL HepG2 Assay for human Estrogen-Related Receptor gamma (ERRg) (AID 2282977); details: HepG2 Attagene TRANS reporter, ERRg transactivation;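 also: hits increase reporter signal over DMSO so potencies reflect activators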
Chain of Estrogen-related receptor gamma (Homo sapiens) (P62508 whole entry, looked up, the tested form may be a part): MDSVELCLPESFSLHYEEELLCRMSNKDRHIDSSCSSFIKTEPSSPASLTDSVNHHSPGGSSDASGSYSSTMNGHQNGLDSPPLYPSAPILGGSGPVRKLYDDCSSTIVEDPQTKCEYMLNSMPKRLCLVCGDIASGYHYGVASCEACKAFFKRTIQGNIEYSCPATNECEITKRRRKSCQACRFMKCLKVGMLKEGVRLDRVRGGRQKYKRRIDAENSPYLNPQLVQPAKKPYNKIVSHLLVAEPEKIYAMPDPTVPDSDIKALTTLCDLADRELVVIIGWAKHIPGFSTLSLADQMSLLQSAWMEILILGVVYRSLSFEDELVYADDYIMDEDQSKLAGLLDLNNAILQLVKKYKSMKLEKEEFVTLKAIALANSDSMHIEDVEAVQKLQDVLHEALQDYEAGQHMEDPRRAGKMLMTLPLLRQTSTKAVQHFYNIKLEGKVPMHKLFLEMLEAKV
Summary of the method: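 Transfect HepG2 with multiple GAL4-UAS reporter transcription units; dose chemicals 24 h; isolate RNA, reverse-transcribe with oligo(dT), PCR-amplify, label with 6-FAM, digest with HpaI; size fragments by capillary electrophoresis. DMSO serves as negative control.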

[11] = molecular target: Glucocorticoid receptor (Homo sapiens) (UniProt P04150); assay: ATG_GR_TRANS: Attagene TRANS-FACTORIAL HepG2 Assay for human Glucocorticoid Receptor (GR) (AID 2282978); details: HepG2 Attagene TRANS GR reporter, mRNA transcription;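 also: activators score as hits since higher reporter transcript over DMSO is fitted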
Chain of Glucocorticoid receptor (Homo sapiens) (P04150 whole entry, looked up, the tested form may be a part): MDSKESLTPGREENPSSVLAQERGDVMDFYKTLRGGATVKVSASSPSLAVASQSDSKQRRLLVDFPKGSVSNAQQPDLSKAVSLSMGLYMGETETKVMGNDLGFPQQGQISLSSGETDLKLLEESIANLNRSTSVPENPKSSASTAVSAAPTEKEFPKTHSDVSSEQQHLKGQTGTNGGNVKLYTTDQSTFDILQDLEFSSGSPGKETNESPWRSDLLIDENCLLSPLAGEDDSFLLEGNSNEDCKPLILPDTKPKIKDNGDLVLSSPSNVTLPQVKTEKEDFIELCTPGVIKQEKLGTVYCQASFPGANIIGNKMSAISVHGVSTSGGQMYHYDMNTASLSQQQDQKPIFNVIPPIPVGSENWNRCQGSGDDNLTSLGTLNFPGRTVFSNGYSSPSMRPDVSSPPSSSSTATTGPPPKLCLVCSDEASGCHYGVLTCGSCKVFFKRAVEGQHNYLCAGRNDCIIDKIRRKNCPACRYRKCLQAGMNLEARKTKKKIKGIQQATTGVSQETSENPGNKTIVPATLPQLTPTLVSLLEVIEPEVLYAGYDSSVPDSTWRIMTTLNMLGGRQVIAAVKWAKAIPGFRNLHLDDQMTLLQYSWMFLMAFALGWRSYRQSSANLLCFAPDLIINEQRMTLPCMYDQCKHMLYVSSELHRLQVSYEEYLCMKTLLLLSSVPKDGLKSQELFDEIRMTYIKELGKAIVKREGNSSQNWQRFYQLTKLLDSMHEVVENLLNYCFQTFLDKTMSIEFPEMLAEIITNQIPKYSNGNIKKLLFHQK
Summary of the method: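 Reporter transcript levels, detected by fluorescence after RT-PCR and capillary electrophoresis, served as the endpoint. HepG2 cells bearing transfected GAL4-UAS reporters responsive to NR-GAL4 chimeras were incubated with compound 24 h; DMSO defined baseline.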

[12] = molecular target: Oxysterols receptor LXR-alpha (Homo sapiens) (UniProt Q13133); assay: ATG_LXRa_TRANS: Attagene TRANS-FACTORIAL HepG2 Assay for human Liver X Receptor alpha (LXRa) (AID 2282980); details: HepG2 Attagene TRANS reporter, LXRa transactivation
Chain of Oxysterols receptor LXR-alpha (Homo sapiens) (Q13133 whole entry, looked up, the tested form may be a part): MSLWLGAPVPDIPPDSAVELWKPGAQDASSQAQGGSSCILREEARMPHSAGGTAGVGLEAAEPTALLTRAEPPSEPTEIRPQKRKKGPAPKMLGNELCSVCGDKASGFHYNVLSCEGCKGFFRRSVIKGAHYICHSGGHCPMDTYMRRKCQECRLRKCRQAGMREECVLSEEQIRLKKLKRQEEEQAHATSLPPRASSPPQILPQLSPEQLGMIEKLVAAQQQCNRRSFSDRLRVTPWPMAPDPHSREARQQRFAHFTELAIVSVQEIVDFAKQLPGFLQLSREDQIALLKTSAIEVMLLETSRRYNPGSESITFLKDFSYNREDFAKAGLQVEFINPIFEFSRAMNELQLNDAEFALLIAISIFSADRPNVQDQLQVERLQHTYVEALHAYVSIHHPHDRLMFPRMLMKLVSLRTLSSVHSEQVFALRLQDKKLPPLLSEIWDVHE
Summary of the method: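 Read-out: reporter transcript levels by RT-PCR plus capillary electrophoresis, fluorescence intensity. Transiently transfected HepG2, exogenous NR-GAL4 chimera, GAL4-UAS reporters; 24 h compound exposure. Activity = increase over DMSO negative control.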

[13] = molecular target: Oxysterols receptor LXR-beta (Homo sapiens) (UniProt P55055); assay: ATG_LXRb_TRANS: Attagene TRANS-FACTORIAL HepG2 Assay for human Liver X Receptor beta (LXRb) (AID 2282981); details: HepG2 Attagene TRANS GAL4-LXRb reporter, mRNA
Chain of Oxysterols receptor LXR-beta (Homo sapiens) (P55055 whole entry, looked up, the tested form may be a part): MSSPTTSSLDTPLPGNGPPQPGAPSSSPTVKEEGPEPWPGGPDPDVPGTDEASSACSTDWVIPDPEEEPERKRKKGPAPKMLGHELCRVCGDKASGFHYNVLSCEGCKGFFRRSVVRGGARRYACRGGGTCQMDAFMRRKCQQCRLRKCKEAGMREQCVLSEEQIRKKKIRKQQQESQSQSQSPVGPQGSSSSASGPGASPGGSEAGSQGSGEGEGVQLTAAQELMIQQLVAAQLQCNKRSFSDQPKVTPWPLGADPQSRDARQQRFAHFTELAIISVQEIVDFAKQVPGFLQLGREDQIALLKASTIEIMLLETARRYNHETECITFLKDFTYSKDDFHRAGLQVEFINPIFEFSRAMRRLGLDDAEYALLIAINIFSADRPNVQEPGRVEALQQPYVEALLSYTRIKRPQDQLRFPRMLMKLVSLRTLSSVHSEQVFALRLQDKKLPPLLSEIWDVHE
Summary of the method: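 HepG2 cells transiently transfected with GAL4-UAS reporter units for chimeric NR-Gal4 proteins, dosed for 24 h. Reporter transcripts measured by RT-PCR and capillary electrophoresis; gain-of-signal fitting relative to DMSO.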

[14] = molecular target: Hepatocyte nuclear factor 4-alpha (Homo sapiens) (UniProt P41235); assay: ATG_HNF4a_TRANS: Attagene TRANS-FACTORIAL HepG2 Assay for human Hepatocyte Nuclear Factor 4 alpha (HNF4a) (AID 2282982); details: HepG2 HNF4a transactivation reporter, mRNA readout
Chain of Hepatocyte nuclear factor 4-alpha (Homo sapiens) (P41235 whole entry, looked up, the tested form may be a part): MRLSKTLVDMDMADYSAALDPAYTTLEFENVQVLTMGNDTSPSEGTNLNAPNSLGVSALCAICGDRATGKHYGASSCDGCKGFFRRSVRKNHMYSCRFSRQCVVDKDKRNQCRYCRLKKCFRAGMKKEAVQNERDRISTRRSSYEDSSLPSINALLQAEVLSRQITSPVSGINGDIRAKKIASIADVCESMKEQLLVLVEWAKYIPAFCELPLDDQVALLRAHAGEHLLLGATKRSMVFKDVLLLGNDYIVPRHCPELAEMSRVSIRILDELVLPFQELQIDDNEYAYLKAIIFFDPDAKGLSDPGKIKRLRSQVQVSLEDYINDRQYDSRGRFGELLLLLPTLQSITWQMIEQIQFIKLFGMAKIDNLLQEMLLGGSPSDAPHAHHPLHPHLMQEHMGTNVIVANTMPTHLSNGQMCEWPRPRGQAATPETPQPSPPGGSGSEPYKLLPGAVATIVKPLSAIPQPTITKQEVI
Summary of the method: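 HepG2 cells transiently transfected with HNF4a-Gal4 chimera and GAL4-UAS reporter units, dosed for 24 h. Reporter mRNA measured by RT-PCR, fluorescent primer extension and capillary electrophoresis; gain-of-signal fitted relative to DMSO.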

[15] = molecular target: Transcriptional activator Myb (Homo sapiens) (UniProt P10242); assay: ATG_Myb_CIS: Attagene CIS-FACTORIAL HepG2 Assay for human Myeloblastosis (Myb) Proto-Oncogene Transcription Factor (AID 2282986; active = hit-call score of the fitted dose curve at least 0.9, where 1 is the maximum; inactive = score below 0.9); details: HepG2 Attagene CIS-FACTORIAL Myb reporter transcription; actives raise or lower the signal
Chain of Transcriptional activator Myb (Homo sapiens) (P10242 whole entry, looked up): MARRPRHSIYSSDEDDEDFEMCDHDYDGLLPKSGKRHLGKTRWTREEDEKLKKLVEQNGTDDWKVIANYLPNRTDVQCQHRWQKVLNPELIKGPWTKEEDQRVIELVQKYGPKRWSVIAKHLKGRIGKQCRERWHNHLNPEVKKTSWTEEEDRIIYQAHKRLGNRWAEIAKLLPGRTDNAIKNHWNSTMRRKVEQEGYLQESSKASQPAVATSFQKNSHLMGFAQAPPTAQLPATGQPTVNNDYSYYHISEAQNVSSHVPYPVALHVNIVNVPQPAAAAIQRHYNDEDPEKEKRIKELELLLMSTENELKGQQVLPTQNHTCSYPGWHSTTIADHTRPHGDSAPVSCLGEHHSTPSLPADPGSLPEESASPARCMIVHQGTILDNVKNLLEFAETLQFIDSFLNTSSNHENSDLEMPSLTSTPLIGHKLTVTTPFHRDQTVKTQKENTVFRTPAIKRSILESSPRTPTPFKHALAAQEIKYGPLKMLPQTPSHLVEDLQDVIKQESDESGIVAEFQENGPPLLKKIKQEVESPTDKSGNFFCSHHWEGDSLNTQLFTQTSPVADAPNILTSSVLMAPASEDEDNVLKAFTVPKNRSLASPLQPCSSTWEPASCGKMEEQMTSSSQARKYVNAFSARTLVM
Summary of the method: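 Transiently transfected HepG2 cells, treated 24 h. Reporter mRNA quantified by RT-PCR/capillary electrophoresis; bidirectional fit relative to DMSO.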

[16] = molecular target: Nuclear receptor subfamily 1 group I member 3 (Homo sapiens) (UniProt Q14994); assay: ATG_CAR_TRANS: Attagene TRANS-FACTORIAL HepG2 Assay for human Constitutive Androstane Receptor (CAR) (AID 2282969); details: HepG2 Attagene TRANS-FACTORIAL CAR reporter;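 also: activators raise reporter mRNA above DMSO so AC50 marks induction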
Chain of Nuclear receptor subfamily 1 group I member 3 (Homo sapiens) (Q14994 whole entry, looked up, the tested form may be a part): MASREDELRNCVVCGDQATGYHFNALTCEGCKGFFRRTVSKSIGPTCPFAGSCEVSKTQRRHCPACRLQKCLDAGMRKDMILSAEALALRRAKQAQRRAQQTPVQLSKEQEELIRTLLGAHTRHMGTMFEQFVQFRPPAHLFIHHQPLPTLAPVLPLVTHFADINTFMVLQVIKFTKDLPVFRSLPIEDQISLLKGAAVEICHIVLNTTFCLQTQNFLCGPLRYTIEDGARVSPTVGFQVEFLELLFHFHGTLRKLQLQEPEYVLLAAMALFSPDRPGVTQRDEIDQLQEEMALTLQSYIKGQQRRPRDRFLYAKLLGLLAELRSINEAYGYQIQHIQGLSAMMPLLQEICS
Summary of the method: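 HepG2 cells transiently transfected with GAL4-UAS reporter units; TRANS format reads activity of exogenous chimeric NR-Gal4 protein. After 24 h dosing, reporter mRNA quantified by RT-PCR, 6-FAM labelling and capillary electrophoresis; gain of signal fitted against DMSO.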

[17] = ATG_M_06_TRANS: Attagene TRANS-FACTORIAL HepG2 Assay for M06 Transcription Factor (Internal Marker) (AID 2282983); details: HepG2 Attagene TRANS M06 internal marker reporter
Summary of the method: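 After a 24 h chemical treatment of transfected HepG2, RNA underwent DNase I treatment, reverse transcription and reporter-specific PCR; labelled, HpaI-digested products were sized by capillary electrophoresis. Signal increase relative to DMSO defined activity.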

[18] = ATG_M_32_TRANS: Attagene TRANS-FACTORIAL HepG2 Assay for M32 Transcription Factor (Internal Marker) (AID 2282984); details: HepG2 Attagene TRANS M32 internal marker reporter;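 also: transcript level of a background control reporter unit measured by RT-PCR and capillary electrophoresis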
Summary of the method: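 HepG2 cells transiently transfected with GAL4-UAS reporter units, dosed for 24 hours. Reporter mRNA quantified by RT-PCR, 6-FAM labelling, HpaI digestion and capillary electrophoresis; internal-marker signal fitted upward relative to DMSO.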

[19] = molecular target: Nuclear receptor subfamily 4 group A member 2 (Homo sapiens) (UniProt P43354); assay: ATG_NURR1_TRANS: Attagene TRANS-FACTORIAL HepG2 Assay for human Nuclear Receptor Related Protein 1 (NURR1) (AID 2282985); details: HepG2 Attagene TRANS reporter, mRNA readout
Summary of the method: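 HepG2 cells transiently transfected with NURR1-Gal4 chimera and GAL4-UAS reporter units; after 24 hr compound exposure, reporter mRNA quantified by RT-PCR and capillary electrophoresis; gain of signal fitted against DMSO.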

[20] = molecular target: Bile acid receptor (Homo sapiens) (UniProt Q96RI1); assay: ATG_FXR_TRANS: Attagene TRANS-FACTORIAL HepG2 Assay for Farnesoid X Receptor (FXR) (AID 2282979); details: HepG2 Attagene TRANS FXR-GAL4 reporter transcription;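 also: hits raise reporter mRNA above DMSO so AC50 marks FXR activation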
Summary of the method: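 Read-out: fluorescent reporter transcripts quantified by capillary electrophoresis after RT-PCR of total RNA. Source cells were HepG2 transiently carrying chimeric NR-GAL4 plus GAL4-UAS reporter units, dosed 24 h. Activity fitted upward relative to DMSO baseline.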

CCN(CC)c1cccc(C)c1
outcome [1]: inactive | outcome [2]: inactive | outcome [3]: inactive | outcome [4]: inactive | outcome [5]: inactive | outcome [6]: inactive | outcome [7]: inactive | outcome [8]: inactive | outcome [9]: inactive | outcome [10]: inactive | outcome [11]: inactive | outcome [12]: inactive | outcome [13]: inactive | outcome [14]: inactive | outcome [15]: inactive

O=C1CCCCCCCCCCCN1
outcome [1]: inactive | outcome [2]: inactive | outcome [3]: inactive | outcome [4]: inactive | outcome [16]: inactive | outcome [5]: inactive | outcome [9]: inactive | outcome [12]: inactive | outcome [17]: inactive | outcome [15]: inactive

CCCCOC(=O)CCC(C)=O
outcome [1]: inactive | outcome [2]: inactive | outcome [3]: inactive | outcome [4]: inactive | outcome [16]: inactive | outcome [5]: inactive | outcome [8]: inactive | outcome [11]: inactive | outcome [12]: inactive | outcome [14]: inactive | outcome [18]: inactive | outcome [19]: inactive | outcome [15]: inactive

C=CC(=O)NC(C)(C)C
outcome [1]: inactive | outcome [2]: inactive | outcome [3]: inactive | outcome [4]: inactive | outcome [16]: inactive | outcome [5]: inactive | outcome [7]: inactive | outcome [13]: inactive | outcome [14]: inactive | outcome [17]: inactive | outcome [19]: inactive | outcome [15]: inactive

C=C(C)C(=O)OCC(O)COc1ccc(C(C)(C)c2ccc(OCC(O)COC(=O)C(=C)C)cc2)cc1 (stereo not given)
outcome [1]: inactive | outcome [2]: inactive | outcome [3]: inactive | AC50 [4]: 9.75 µM (active) | outcome [16]: inactive | AC50 [7]: 26.3 µM (active) | outcome [8]: inactive | outcome [9]: inactive | outcome [10]: inactive | outcome [14]: inactive | outcome [18]: inactive | AC50 [15]: 158 µM (active)

C=CC(=O)NCOCCCC
outcome [1]: inactive | outcome [2]: inactive | outcome [3]: inactive | AC50 [4]: 49.8 µM (active) | outcome [16]: inactive | outcome [17]: inactive | outcome [18]: inactive | outcome [19]: inactive

COC(=O)C=Cc1ccccc1
outcome [1]: inactive | outcome [2]: inactive | outcome [3]: inactive | outcome [4]: inactive | outcome [16]: inactive | outcome [5]: inactive | outcome [7]: inactive | outcome [9]: inactive | outcome [12]: inactive | outcome [13]: inactive | outcome [17]: inactive | outcome [15]: inactive

CC(C)(O)Cc1ccccc1
outcome [1]: inactive | outcome [2]: inactive | outcome [3]: inactive | outcome [4]: inactive | outcome [5]: inactive | outcome [6]: inactive | outcome [7]: inactive | outcome [8]: inactive | outcome [11]: inactive | outcome [18]: inactive | outcome [19]: inactive | outcome [15]: inactive

C[Si]1(C)O[Si](C)(C)O[Si](C)(C)O[Si](C)(C)O[Si](C)(C)O1
outcome [1]: inactive | outcome [2]: inactive | outcome [3]: inactive | outcome [4]: inactive | outcome [16]: inactive | outcome [7]: inactive | outcome [8]: inactive | outcome [9]: inactive | outcome [11]: inactive | outcome [13]: inactive | outcome [17]: inactive | outcome [18]: inactive | outcome [15]: inactive

CC(C)CC(=O)OCc1ccccc1
outcome [1]: inactive | outcome [2]: inactive | outcome [3]: inactive | outcome [4]: inactive | outcome [16]: inactive | outcome [5]: inactive | outcome [7]: inactive | outcome [9]: inactive | outcome [14]: inactive | outcome [17]: inactive | outcome [19]: inactive | outcome [15]: inactive

Cn1ccnc1
outcome [1]: inactive | outcome [2]: inactive | outcome [3]: inactive | outcome [4]: inactive | outcome [16]: inactive | outcome [6]: inactive | outcome [7]: inactive | outcome [8]: inactive | outcome [10]: inactive | outcome [11]: inactive | outcome [20]: inactive | outcome [12]: inactive | outcome [14]: inactive | outcome [18]: inactive | outcome [19]: inactive | outcome [15]: inactive
